Reference: PubChem BioAssay AID686979 (National Center for Advancing Translational Sciences (NCATS), 2013)
In all, about 420,000 compounds went through this assay and about 50,000 (12%) were called active. Inconclusive results (about 26%) are left out. The call rests on the fitted dose curve; in most records, active means well fitted inhibition curve with a large enough effect; inconclusive means small, poorly fitted or top-dose-only effect; inactive means flat fitted curve, though single readings scatter. The sample as a whole holds a higher share of actives than the screen did.

Assay: qHTS for Inhibitors of human tyrosyl-DNA phosphodiesterase 1 (TDP1): qHTS in cells in presence of CPT; further: nearly all actives have a fitted effect of over 55% in size
Settings: chicken DT40 Tdp1-/-;hTDP1 cells + 20 nM CPT, ATP luminescence, 48 h; series mostly up to 46.2 µM; activity change, negative = growth inhibition: at the top concentration
In short: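 Chicken DT40 Tdp1-/- cells stably complemented with human TDP1 were seeded at 400 cells/well in medium containing 20 nM camptothecin, exposed to pin-transferred compounds, and grown at 37 °C for at least 48 hr. Viability was read as ATP luminescence.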
On the % scale 0 is the no-effect control and ±100 the full control effect; potency means the concentration at half of the fitted maximal effect.

Structure (SMILES)	activity change, negative = growth inhibition	Potency
O=C(Nc1ccc(F)cc1)C1CCCN(S(=O)(=O)c2ccc(-n3cnnn3)cc2)C1 (stereo not given)	-2.27% (inactive)	–
CS(=O)(=O)N1CCc2nc(-c3ccccc3)sc2C1	5.62% (inactive)	–
CCCNC(=O)C1CCN(c2nc3ccc(C)cc3[nH]2)CC1	-11.4% (inactive)	–
COc1ccc(C(=O)COC(=O)CCCC(=O)Nc2cc(C(F)(F)F)ccc2Cl)cc1	-17.6% (inactive)	–
Cc1ccc(S(=O)(=O)NC(C(=O)N2CCOCCOCCOCCOCC2)c2ccccc2)cc1 (stereo not given)	-0.594% (inactive)	–
Cc1ccc(C(=O)OCC(=O)Nc2ccc(Cl)cn2)cc1S(=O)(=O)N1CCOCC1	-6.23% (inactive)	–
CC1(C)Cc2c(sc3nc4n(c(=N)c23)CCCCC4)CO1	-7.87% (inactive)	–
C[C@H]1Cn2cnc(C(=O)N[C@H](C)c3ccccc3)c2C(=O)N1	-2.86% (inactive)	–
COc1cccc2cc(C(=O)N3CCN(C(=O)c4ccccc4)CC3)c(=O)oc12	-16.3% (inactive)	–
COc1cccc(CNS(=O)(=O)c2csc(C(N)=O)c2)c1	-15.7% (inactive)	–
CNC[C@H]1Oc2c(NC(=O)C3CCCCC3)cccc2C(=O)N([C@H](C)CO)C[C@@H]1C	11.7% (inactive)	–
COc1cc(/C=C/C(=O)OCC(=O)c2ccccc2)cc(OC)c1OC	-24.3% (inactive)	–
Cc1cccc(OCC(=O)OCC(=O)Nc2ccc(Cl)cn2)c1	0.866% (inactive)	–
Cc1ccc2c(Cl)c(C(=O)Nc3nn[nH]n3)sc2c1	-18.1% (inactive)	–
COc1ccccc1CNC(=O)c1cc(-c2cc(Cl)ccc2C)n[nH]1	–	16.4 µM (active)
Cc1ccc(N2C(=O)CC(Nc3cccc4ccccc34)C2=O)cc1 (stereo not given)	6.75% (inactive)	–
CCCc1c(C)nc2scc(-c3ccc(Cl)cc3)n2c1=O	-12.2% (inactive)	–
CCCOC(=O)c1[nH]c2c(c1C)C(=O)CC(c1cc(OC)c(OC)c(OC)c1)C2 (stereo not given)	–	9.2 µM (active)
O=C(COc1ccc(-n2cnnn2)cc1)Nc1ccccc1Cl	-7.88% (inactive)	–
COc1cccc(OC)c1C(=O)Nc1ccc2c(c1)n(C)c(=O)n2C	15.1% (inactive)	–
COc1cccc(N2CC(NS(=O)(=O)c3cccs3)CC2=O)c1 (stereo not given)	5.7% (inactive)	–
Cn1c(Nc2ccccc2)cc(=O)n(C)c1=O	4.61% (inactive)	–
O=C(CSc1nc(-c2cccc(F)c2)[nH]c1-c1ccccc1)Nc1ccc2c(c1)OCO2	–	10.3 µM (active)
CCC(=O)N1CCc2cc(Br)cc(S(=O)(=O)CCC(=O)NCc3ccccc3OC)c21	-2.41% (inactive)	–
CCOC(=O)N1CCN(C(=O)c2ccc3nc4cc(Cl)ccc4c(=O)n3c2)CC1	-27.5% (inactive)	–
O=C(Cc1ccc(NC(=O)C2CCCN(C(=O)CCc3ccccc3)C2)cc1)Nc1ccc(C(=O)N2CCOCC2)cc1 (stereo not given)	–	23.1 µM (active)
O=C(O)c1cccc(S(=O)(=O)N2CC=C(c3ccccc3)CC2)c1	7.01% (inactive)	–

Structure (SMILES)	activity change, negative = growth inhibition	Potency
Cc1nnc(N/N=C/c2ccccn2)[nH]c1=O	–	4.61 µM (active)
CC(C)Oc1ccc(CN2CCC2(C)C(=O)NCc2ccc(C(F)(F)F)cc2)cc1 (stereo not given)	–	25.9 µM (active)
CC1CCN(C(=O)Cn2nnnc2CN2CCOCC2)CC1	14.7% (inactive)	–
O=C1CCC(C(=O)N2CCCCO2)CN1Cc1cccc(C(F)(F)F)c1 (stereo not given)	-1.38% (inactive)	–
CCN(CC(=O)Nc1ccc(NC(C)=O)cc1)C(=O)C1CC(=O)N(Cc2ccc(C)cc2)C1 (stereo not given)	-13.7% (inactive)	–
O=[N+]([O-])c1ccccc1OCCCCN1CCCCC1	-1.52% (inactive)	–
CCOCCn1ccc2c(OCC(=O)NCc3ccc(C)cc3)cccc2c1=O	-21.4% (inactive)	–
CC1CCCCN1CC(=O)N1CCCc2c1c(=O)oc1ccc(OCc3ccccc3)cc21 (stereo not given)	–	16.4 µM (active)
O=C(Nc1cccc(F)c1)N1CC2(CCN(C(=O)c3cnccn3)CC2)C1	1.43% (inactive)	–
CCCN(CCC)CCCNC(=O)CNC(=O)c1nn(-c2ccc(OC)cc2)c(=O)c2ccccc12	11.6% (inactive)	–
CCOC(=O)C1CCN(C(=O)COC(=O)C2CCN(S(=O)(=O)c3ccc4c(c3)OCCO4)CC2)CC1	7.75% (inactive)	–
O=C(CCNS(=O)(=O)c1ccccc1C(F)(F)F)Nc1ccncc1	-23.4% (inactive)	–
O=C(CN1CCN(c2ncccn2)CC1)Nc1ccccc1C(F)(F)F	-23.1% (inactive)	–
CC1(C(=O)Nc2cccc3c2CCCC3)CCN1C(=O)C1(c2ccccc2)CC1 (stereo not given)	–	16.4 µM (active)
CCc1nnc(NC(=O)CCCSc2nc3ccccc3[nH]2)s1	10.8% (inactive)	–
COc1ccc(NC(=O)c2cnc(NS(=O)(=O)c3ccccc3)nc2)cc1	1.22% (inactive)	–
CCC1CCC2(CC1)NC(=O)N(CC(=O)Nc1ccc(OC)cc1)C2=O (stereo not given)	-25.3% (inactive)	–
O=C(O)CC1(CC(=O)Nc2cccc(C(F)(F)F)c2)CCCC1	-2.74% (inactive)	–
CSc1ccc(/C=N/N2CCN(Cc3ccccc3Cl)CC2)cc1	-24.1% (inactive)	–
Cc1ccc(C)c(S(=O)(=O)n2nc(C)c(S(=O)(=O)N3CCC(C)CC3)c2C)c1	-7.4% (inactive)	–
CC(=O)c1ccc(NC(=O)C2CCN(S(=O)(=O)c3c(C)noc3/C=C/c3ccc(C)cc3)CC2)cc1	-24.3% (inactive)	–
CSc1n[nH]c(-c2ccco2)n1	2.51% (inactive)	–
S=C(NCCc1ccccc1)N1CCCCC1	-3.98% (inactive)	–
CSc1ccccc1OCc1cc(C(=O)N2C[C@H]3CC[C@H]2C3)no1	-14.9% (inactive)	–
CCOC(=O)C1(O)CC(C)=NN1C(=O)c1cccc(Br)c1 (stereo not given)	18.5% (inactive)	–
Cc1cc(C)cc(C(=O)NC(CC(N)=O)c2ccc(N3CCC(N4CCCCC4)CC3)c([N+](=O)[O-])c2)c1 (stereo not given)	2.09% (inactive)	–
CCOC(=O)CSc1nc2c(sc(=S)n2CCc2ccccc2)c(=O)n1Cc1ccco1	–	20.6 µM (active)

Structure (SMILES)	activity change, negative = growth inhibition	Potency
CC(Cc1cccs1)N(Cc1ccc(Cl)cc1)C(=O)c1ccncc1 (stereo not given)	-18.9% (inactive)	–
Cc1ccc(/C=C2\CCn3c2nc2cc(C(=O)O)ccc2c3=O)c(C)c1	-6.72% (inactive)	–
Cc1nc2ccc(S(=O)(=O)NC(C(=O)NCc3ccccc3Cl)C(C)C)cc2s1 (stereo not given)	4.06% (inactive)	–
COc1ccccc1N1CCN(/N=C/c2ccc(O)cc2O)CC1	-23.9% (inactive)	–
COC(=O)Cc1ccc(NC(=S)NCc2ccccc2)cc1	-1.18% (inactive)	–
Cc1ccc2nc(NC(=O)CSc3nc(=O)n(CCCN(C)C)c4c3CCC4)sc2c1	–	9.2 µM (active)
CCCc1[nH]nc2c1C(c1ccc(OC)c(Cn3nc(C)c(Br)c3C)c1)C(C#N)=C(N)O2 (stereo not given)	-4.2% (inactive)	–
CCN(C(=O)COC(=O)CCOc1cccc(C)c1)c1c(N)n(Cc2ccccc2)c(=O)[nH]c1=O	–	16.4 µM (active)
COc1cccc(N2CC(NC(=O)/C=C\c3ccccc3)CC2=O)c1 (stereo not given)	-23.1% (inactive)	–
O=C(COC(=O)c1cccc(Cl)c1)Nc1ccc2[nH]c(=O)[nH]c2c1	-11.5% (inactive)	–
CCCCn1c(N)c(N2CCOCC2)c(=O)n(CC(=O)NCCc2ccccc2)c1=O	16.5% (inactive)	–
O=C(CSc1nc(-c2ccco2)cc(C(F)(F)F)n1)NCc1cccs1	-9.45% (inactive)	–
O=C(CSc1nnc(Cn2cnc3ccccc32)o1)c1ccccc1	–	11.6 µM (active)
CCc1ccc(NC(=O)CN2C(=O)CSC2=O)cc1	-6.88% (inactive)	–
O=c1[nH]cnc2c1c(-c1ccccc1)cn2-c1ccc(F)cc1	-11.8% (inactive)	–
Cc1cc(Cl)nc(NC(=O)Nc2cccc(Cl)c2)n1	-5.03% (inactive)	–
O=C(CSc1n[nH]c(=O)n1-c1ccccc1)Nc1ccccc1C(F)(F)F	-0.565% (inactive)	–
CC1CCN(C(=O)c2cccc(S(=O)(=O)N3CCCc4ccccc43)c2)CC1	–	16.4 µM (active)
COc1ccc(N(CC(=O)Nc2cc(OC)cc(OC)c2)S(=O)(=O)c2c(C)n[nH]c2C)cc1	-29.6% (inactive)	–
O=C(C1CC(=O)N(c2ccc(Br)cc2)C1)N1CCCC1 (stereo not given)	-5.65% (inactive)	–
CC(C)=CCN1CCN(CCCc2ccccc2)CC1CCO (stereo not given)	-2.58% (inactive)	–
CNCC(O)CN1CCN(c2ccccc2OC)CC1 (stereo not given)	-3.99% (inactive)	–
CN(c1ccccc1)S(=O)(=O)c1cccc(C(=O)NNC(=O)c2ccncc2)c1	-10.2% (inactive)	–
Cc1cccc(NC(=O)C2CC(=O)OC23CCCC3)c1 (stereo not given)	-2.24% (inactive)	–
CC(C)(C)NC(=O)COC(=O)c1cc(Cl)ccc1[N+](=O)[O-]	3.17% (inactive)	–
CS(=O)(=O)c1ccc(Cl)c(NC(=O)COC(=O)c2cccc(S(=O)(=O)N3CCCC3)c2)c1	-20.5% (inactive)	–
COc1cccc(CNC(=O)c2ccc3c(Cl)c4c(nc3c2)CCCC4)c1	-25.3% (inactive)	–

Structure (SMILES)	activity change, negative = growth inhibition	Potency
CCOC(=O)c1sc(-c2cccc([N+](=O)[O-])c2)cc1N	0.456% (inactive)	–
CCN(CC)CC(=O)Nc1nn(-c2ccccc2)nc1C(N)=O	-6.91% (inactive)	–
CCOc1ccc(-n2c(C)nc3c(cnn3-c3ccc(C)cc3)c2=O)cc1	–	5.17 µM (active)
CN(CC(=O)Nc1ccccc1F)S(=O)(=O)c1ccc2c(c1)c(=O)n(C)c(=O)n2C	-15.7% (inactive)	–
COc1ccc(C(=O)Nc2ccc(S(=O)(=O)Nc3onc(C)c3C)cc2)cc1OC	-6.94% (inactive)	–
N#CCC(=O)N/N=C/c1cn(Cc2ccc3ccccc3c2)c2ccccc12	–	5.8 µM (active)
Cc1nnsc1C(=O)N/N=C/c1cccc(C(F)(F)F)c1	2.4% (inactive)	–
Cc1cc(OCC(=O)Nc2c(C)n(C)n(-c3ccccc3)c2=O)ccc1[N+](=O)[O-]	-3.95% (inactive)	–
CC(=O)Nc1ccc(SCC(=O)NC(=O)c2ccc(Cl)cc2)cc1	-14.9% (inactive)	–
O=c1c(CN2CCOc3ccc(CN4CCC(Oc5cccnc5)CC4)cc3C2)coc2ccccc12	0.59% [at 9.04 µM] (inactive)	–
Cc1ccc(CNC(=O)C2(C(F)(F)F)C/C(=C\Cc3ccccc3)CCCO2)o1 (stereo not given)	–	16.4 µM (active)
CCc1cccc(CC)c1NC(=O)Cn1c(=O)c(-c2cc(C)ccc2NC(C)=O)nc2ccccc21	0.437% (inactive)	–
O=[N+]([O-])c1ccc(F)cc1Oc1nc(-c2cccnc2)nc2ccccc12	–	18.4 µM (active)
C=C1c2cccc(OC)c2O[C@H](C(=O)OCC)[C@@H]1CCCCCC	-20.2% (inactive)	–
CN1OC[C@@H]2CN(C(=O)c3cccnc3)[C@H](c3ccc(N4CCCCC4)cc3)C[C@@H]21	6.47% (inactive)	–
C[C@@H]1CN([C@H](C)CO)C(=O)CCCn2cc(nn2)CO[C@H]1CN(C)S(C)(=O)=O	-5.94% (inactive)	–
CCOC(=O)c1ccc(NC(=S)N2CCN(c3ccccn3)CC2)cc1	1.63% (inactive)	–
O=S1(=O)CCOC[C@H](Cc2ccccc2)N1Cc1ccccc1Br	-0.698% (inactive)	–
CC1=C(c2ccc(C)cc2)S(=O)(=O)NC1=NCCCN1CCN(c2cc(C)ccc2C)CC1	–	4.61 µM (active)
Cc1cccc(NC(=O)CCN2CC(C)CC(C)C2)c1 (stereo not given)	-19.3% (inactive)	–
Cc1cc(C)cc(C(=O)NCCN2CCOCC2)c1	0.936% (inactive)	–
Cc1ccc(C2=Nc3c(ccc4ccccc34)C(c3ccncc3)=NN2)cc1	–	18.4 µM (active)
CC(C)(C)c1cc(C(=O)N/N=C/c2ccc([N+](=O)[O-])s2)n[nH]1	–	9.2 µM (active)
Clc1ccc(Cl)c(Oc2ccc(Oc3nc(Cl)ccc3Cl)cc2)n1	-23.1% (inactive)	–
